# Assays:
# Assay in all cases: PBM; 200 nM protein, PBS
# Settings in all cases: dsDNA, one strand shown
# [1] = biological target: HOXB4 (Homo sapiens, UniProt P17483 148-234)
# [2] = biological target: HOXA4 (Homo sapiens, UniProt Q00056 201-287, W262R)
# [3] = biological target: HOXB6 (Homo sapiens, UniProt P17509 132-218, K202E)
# [4] = biological target: HOXA2 (Homo sapiens, UniProt O43364 129-215, R185T)
# [5] = biological target: HOXA4 (Homo sapiens, UniProt Q00056 201-287, R217L)
# [6] = biological target: HOXB4 (Homo sapiens, UniProt P17483 148-234, V174I)
# Chain of HOXB4 (Homo sapiens, UniProt P17483 148-234, V174I) (P17483 148-234 V174I): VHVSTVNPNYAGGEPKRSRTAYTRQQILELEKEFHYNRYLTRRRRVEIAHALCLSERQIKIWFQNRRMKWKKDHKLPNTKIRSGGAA
# [7] = biological target: HOXA2 (Homo sapiens, UniProt O43364 129-215, R185K)
# Chain of HOXA2 (Homo sapiens, UniProt O43364 129-215, R185K) (O43364 129-215 R185K): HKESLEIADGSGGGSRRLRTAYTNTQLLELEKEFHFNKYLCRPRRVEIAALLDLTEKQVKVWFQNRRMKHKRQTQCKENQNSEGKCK
# [8] = biological target: HOXA4 (Homo sapiens, UniProt Q00056 201-287)
# Chain of HOXA4 (Homo sapiens, UniProt Q00056 201-287) (Q00056 201-287): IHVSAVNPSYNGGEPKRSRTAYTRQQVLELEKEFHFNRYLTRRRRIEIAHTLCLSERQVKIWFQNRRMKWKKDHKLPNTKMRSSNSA
# [9] = biological target: VAX1 (Homo sapiens, UniProt Q5SQQ9 86-172)
# Chain of VAX1 (Homo sapiens, UniProt Q5SQQ9 86-172) (Q5SQQ9 86-172): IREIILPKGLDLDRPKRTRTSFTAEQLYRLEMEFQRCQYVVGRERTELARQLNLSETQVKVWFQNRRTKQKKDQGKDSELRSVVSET
# [10] = biological target: VAX1 (Homo sapiens, UniProt Q5SQQ9 86-172, T142I)
# Chain of VAX1 (Homo sapiens, UniProt Q5SQQ9 86-172, T142I) (Q5SQQ9 86-172 T142I): as the sequence (Q5SQQ9 86-172) above, with T57I counted along it
# [11] = biological target: HOXA2 (Homo sapiens, UniProt O43364 129-215, Y150S)
# Chain of HOXA2 (Homo sapiens, UniProt O43364 129-215, Y150S) (O43364 129-215 Y150S): as the sequence (O43364 129-215 R185K) above, with Y22S, K57R counted along it
# [12] = biological target: HOXA4 (Homo sapiens, UniProt Q00056 201-287, W262F)
# Chain of HOXA4 (Homo sapiens, UniProt Q00056 201-287, W262F) (Q00056 201-287 W262F): as the sequence (Q00056 201-287) above, with W62F counted along it
# [13] = biological target: HOXA2 (Homo sapiens, UniProt O43364 129-215)
# Chain of HOXA2 (Homo sapiens, UniProt O43364 129-215) (O43364 129-215): as the sequence (O43364 129-215 R185K) above, with K57R counted along it
# [14] = biological target: VAX1 (Homo sapiens, UniProt Q5SQQ9 86-172, K157R)
# Chain of VAX1 (Homo sapiens, UniProt Q5SQQ9 86-172, K157R) (Q5SQQ9 86-172 K157R): as the sequence (Q5SQQ9 86-172) above, with K72R counted along it
# [15] = biological target: HOXA7 (Homo sapiens, UniProt P31268 116-202)
# Chain of HOXA7 (Homo sapiens, UniProt P31268 116-202) (P31268 116-202): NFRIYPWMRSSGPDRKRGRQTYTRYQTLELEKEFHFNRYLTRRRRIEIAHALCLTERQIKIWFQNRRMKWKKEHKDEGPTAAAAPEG
# [16] = biological target: HOXA7 (Homo sapiens, UniProt P31268 116-202, W177C)
# Chain of HOXA7 (Homo sapiens, UniProt P31268 116-202, W177C) (P31268 116-202 W177C): as the sequence (P31268 116-202) above, with W62C counted along it
# [17] = biological target: HOXB6 (Homo sapiens, UniProt P17509 132-218)
# Chain of HOXB6 (Homo sapiens, UniProt P17509 132-218) (P17509 132-218): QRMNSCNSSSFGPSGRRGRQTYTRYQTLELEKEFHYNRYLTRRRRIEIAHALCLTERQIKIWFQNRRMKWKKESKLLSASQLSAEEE
# [18] = biological target: T1, VENTX (Homo sapiens, UniProt O95231 78-163, Y115F)
# T1 sequence: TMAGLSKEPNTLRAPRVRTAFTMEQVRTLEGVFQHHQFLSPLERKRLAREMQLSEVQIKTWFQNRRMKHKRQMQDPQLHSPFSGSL
# Chain of HOXB6 (Homo sapiens, UniProt P17509 132-218, K202E) (P17509 132-218 K202E): as the sequence (P17509 132-218) above, with K71E counted along it
# Chain of HOXB4 (Homo sapiens, UniProt P17483 148-234) (P17483 148-234): as the sequence (P17483 148-234 V174I) above, with I27V counted along it
# Chain of HOXA4 (Homo sapiens, UniProt Q00056 201-287, W262R) (Q00056 201-287 W262R): as the sequence (Q00056 201-287) above, with W62R counted along it
# Chain of HOXA2 (Homo sapiens, UniProt O43364 129-215, R185T) (O43364 129-215 R185T): as the sequence (O43364 129-215 R185K) above, with K57T counted along it
# Chain of HOXA4 (Homo sapiens, UniProt Q00056 201-287, R217L) (Q00056 201-287 R217L): as the sequence (Q00056 201-287) above, with R17L counted along it
sequence,measurement,setting,value
TAATGATA,binding signal,[1],"13.4 upbm affinity estimate (log intensity, higher = more binding, comparable within an allelic series)"
same,binding signal,[2],"10.5 upbm affinity estimate (log intensity, higher = more binding, comparable within an allelic series)"
same,binding signal,[3],"10 upbm affinity estimate (log intensity, higher = more binding, comparable within an allelic series)"
same,binding signal,[4],"12.2 upbm affinity estimate (log intensity, higher = more binding, comparable within an allelic series)"
same,binding signal,[5],"12.2 upbm affinity estimate (log intensity, higher = more binding, comparable within an allelic series)"
same,binding signal,[6],"14.1 upbm affinity estimate (log intensity, higher = more binding, comparable within an allelic series)"
same,binding signal,[7],"13.2 upbm affinity estimate (log intensity, higher = more binding, comparable within an allelic series)"
same,binding signal,[8],"13.9 upbm affinity estimate (log intensity, higher = more binding, comparable within an allelic series)"
same,binding signal,[9],"12.7 upbm affinity estimate (log intensity, higher = more binding, comparable within an allelic series)"
same,binding signal,[10],"12.5 upbm affinity estimate (log intensity, higher = more binding, comparable within an allelic series)"
same,binding signal,[11],"11 upbm affinity estimate (log intensity, higher = more binding, comparable within an allelic series)"
same,binding signal,[12],"11.6 upbm affinity estimate (log intensity, higher = more binding, comparable within an allelic series)"
same,binding signal,[13],"12.3 upbm affinity estimate (log intensity, higher = more binding, comparable within an allelic series)"
same,binding signal,[14],"12.3 upbm affinity estimate (log intensity, higher = more binding, comparable within an allelic series)"
CGGCGGTC,binding signal,[1],"7.42 upbm affinity estimate (log intensity, higher = more binding, comparable within an allelic series)"
same,binding signal,[2],"9.72 upbm affinity estimate (log intensity, higher = more binding, comparable within an allelic series)"
same,binding signal,[5],"9.69 upbm affinity estimate (log intensity, higher = more binding, comparable within an allelic series)"
same,binding signal,[6],"7.32 upbm affinity estimate (log intensity, higher = more binding, comparable within an allelic series)"
same,binding signal,[8],"9.77 upbm affinity estimate (log intensity, higher = more binding, comparable within an allelic series)"
same,binding signal,[12],"9.76 upbm affinity estimate (log intensity, higher = more binding, comparable within an allelic series)"
ATTTGAAC,binding signal,[1],"9.93 upbm affinity estimate (log intensity, higher = more binding, comparable within an allelic series)"
same,binding signal,[6],"9.93 upbm affinity estimate (log intensity, higher = more binding, comparable within an allelic series)"
CCCTTGCG,binding signal,[1],"7.39 upbm affinity estimate (log intensity, higher = more binding, comparable within an allelic series)"
same,binding signal,[2],"9.76 upbm affinity estimate (log intensity, higher = more binding, comparable within an allelic series)"
same,binding signal,[5],"9.77 upbm affinity estimate (log intensity, higher = more binding, comparable within an allelic series)"
same,binding signal,[6],"7.32 upbm affinity estimate (log intensity, higher = more binding, comparable within an allelic series)"
same,binding signal,[8],"9.61 upbm affinity estimate (log intensity, higher = more binding, comparable within an allelic series)"
same,binding signal,[12],"9.81 upbm affinity estimate (log intensity, higher = more binding, comparable within an allelic series)"
GTGGGGGA,binding signal,[1],"7.95 upbm affinity estimate (log intensity, higher = more binding, comparable within an allelic series)"
same,binding signal,[15],"8.47 upbm affinity estimate (log intensity, higher = more binding, comparable within an allelic series)"
same,binding signal,[3],"9.05 upbm affinity estimate (log intensity, higher = more binding, comparable within an allelic series)"
same,binding signal,[6],"7.59 upbm affinity estimate (log intensity, higher = more binding, comparable within an allelic series)"
same,binding signal,[16],"8.55 upbm affinity estimate (log intensity, higher = more binding, comparable within an allelic series)"
same,binding signal,[17],"9.14 upbm affinity estimate (log intensity, higher = more binding, comparable within an allelic series)"
ATAATGAT,binding signal,[1],"13.2 upbm affinity estimate (log intensity, higher = more binding, comparable within an allelic series)"
same,binding signal,[2],"10.6 upbm affinity estimate (log intensity, higher = more binding, comparable within an allelic series)"
same,binding signal,[4],"12.1 upbm affinity estimate (log intensity, higher = more binding, comparable within an allelic series)"
same,binding signal,[5],"12.2 upbm affinity estimate (log intensity, higher = more binding, comparable within an allelic series)"
same,binding signal,[6],"13.8 upbm affinity estimate (log intensity, higher = more binding, comparable within an allelic series)"
same,binding signal,[7],"13.1 upbm affinity estimate (log intensity, higher = more binding, comparable within an allelic series)"
same,binding signal,[8],"13.9 upbm affinity estimate (log intensity, higher = more binding, comparable within an allelic series)"
same,binding signal,[10],"12.3 upbm affinity estimate (log intensity, higher = more binding, comparable within an allelic series)"
same,binding signal,[11],"10.9 upbm affinity estimate (log intensity, higher = more binding, comparable within an allelic series)"
same,binding signal,[12],"11.5 upbm affinity estimate (log intensity, higher = more binding, comparable within an allelic series)"
same,binding signal,[13],"12.1 upbm affinity estimate (log intensity, higher = more binding, comparable within an allelic series)"
CGCCGGGC,binding signal,[1],"7.64 upbm affinity estimate (log intensity, higher = more binding, comparable within an allelic series)"
same,binding signal,[2],"9.72 upbm affinity estimate (log intensity, higher = more binding, comparable within an allelic series)"
same,binding signal,[4],"7.33 upbm affinity estimate (log intensity, higher = more binding, comparable within an allelic series)"
same,binding signal,[5],"9.76 upbm affinity estimate (log intensity, higher = more binding, comparable within an allelic series)"
same,binding signal,[6],"7.67 upbm affinity estimate (log intensity, higher = more binding, comparable within an allelic series)"
same,binding signal,[7],"10.2 upbm affinity estimate (log intensity, higher = more binding, comparable within an allelic series)"
same,binding signal,[8],"9.84 upbm affinity estimate (log intensity, higher = more binding, comparable within an allelic series)"
same,binding signal,[11],"10.4 upbm affinity estimate (log intensity, higher = more binding, comparable within an allelic series)"
same,binding signal,[12],"9.99 upbm affinity estimate (log intensity, higher = more binding, comparable within an allelic series)"
same,binding signal,[13],"7.24 upbm affinity estimate (log intensity, higher = more binding, comparable within an allelic series)"
TAATGACA,binding signal,[1],"13 upbm affinity estimate (log intensity, higher = more binding, comparable within an allelic series)"
same,binding signal,[2],"10.6 upbm affinity estimate (log intensity, higher = more binding, comparable within an allelic series)"
same,binding signal,[15],"11.2 upbm affinity estimate (log intensity, higher = more binding, comparable within an allelic series)"
same,binding signal,[18],"11.5 upbm affinity estimate (log intensity, higher = more binding, comparable within an allelic series)"
same,binding signal,[3],"10 upbm affinity estimate (log intensity, higher = more binding, comparable within an allelic series)"
same,binding signal,[4],"12.6 upbm affinity estimate (log intensity, higher = more binding, comparable within an allelic series)"
same,binding signal,[5],"12.2 upbm affinity estimate (log intensity, higher = more binding, comparable within an allelic series)"
same,binding signal,[6],"13.7 upbm affinity estimate (log intensity, higher = more binding, comparable within an allelic series)"
same,binding signal,[7],"13.4 upbm affinity estimate (log intensity, higher = more binding, comparable within an allelic series)"
same,binding signal,[8],"13.8 upbm affinity estimate (log intensity, higher = more binding, comparable within an allelic series)"
same,binding signal,[9],"12.8 upbm affinity estimate (log intensity, higher = more binding, comparable within an allelic series)"
same,binding signal,[10],"12.7 upbm affinity estimate (log intensity, higher = more binding, comparable within an allelic series)"
same,binding signal,[11],"11 upbm affinity estimate (log intensity, higher = more binding, comparable within an allelic series)"
same,binding signal,[16],"8.98 upbm affinity estimate (log intensity, higher = more binding, comparable within an allelic series)"
same,binding signal,[12],"11.7 upbm affinity estimate (log intensity, higher = more binding, comparable within an allelic series)"
same,binding signal,[13],"12.5 upbm affinity estimate (log intensity, higher = more binding, comparable within an allelic series)"
same,binding signal,[14],"12.5 upbm affinity estimate (log intensity, higher = more binding, comparable within an allelic series)"
same,binding signal,[17],"11.7 upbm affinity estimate (log intensity, higher = more binding, comparable within an allelic series)"
TATTTAAA,binding signal,[1],"11.2 upbm affinity estimate (log intensity, higher = more binding, comparable within an allelic series)"
same,binding signal,[2],"10.5 upbm affinity estimate (log intensity, higher = more binding, comparable within an allelic series)"
same,binding signal,[6],"11.2 upbm affinity estimate (log intensity, higher = more binding, comparable within an allelic series)"
same,binding signal,[8],"12 upbm affinity estimate (log intensity, higher = more binding, comparable within an allelic series)"
ACCCGTGG,binding signal,[1],"7.52 upbm affinity estimate (log intensity, higher = more binding, comparable within an allelic series)"
same,binding signal,[2],"9.91 upbm affinity estimate (log intensity, higher = more binding, comparable within an allelic series)"
same,binding signal,[5],"9.76 upbm affinity estimate (log intensity, higher = more binding, comparable within an allelic series)"
same,binding signal,[6],"7.53 upbm affinity estimate (log intensity, higher = more binding, comparable within an allelic series)"
same,binding signal,[8],"9.78 upbm affinity estimate (log intensity, higher = more binding, comparable within an allelic series)"
same,binding signal,[12],"9.9 upbm affinity estimate (log intensity, higher = more binding, comparable within an allelic series)"
GGTAATGA,binding signal,[1],"12.9 upbm affinity estimate (log intensity, higher = more binding, comparable within an allelic series)"
same,binding signal,[2],"10.4 upbm affinity estimate (log intensity, higher = more binding, comparable within an allelic series)"
same,binding signal,[4],"12.1 upbm affinity estimate (log intensity, higher = more binding, comparable within an allelic series)"
same,binding signal,[5],"11.9 upbm affinity estimate (log intensity, higher = more binding, comparable within an allelic series)"
same,binding signal,[6],"13.6 upbm affinity estimate (log intensity, higher = more binding, comparable within an allelic series)"
same,binding signal,[7],"13 upbm affinity estimate (log intensity, higher = more binding, comparable within an allelic series)"
same,binding signal,[8],"13.5 upbm affinity estimate (log intensity, higher = more binding, comparable within an allelic series)"
same,binding signal,[9],"12.8 upbm affinity estimate (log intensity, higher = more binding, comparable within an allelic series)"
same,binding signal,[10],"12.6 upbm affinity estimate (log intensity, higher = more binding, comparable within an allelic series)"
same,binding signal,[11],"10.8 upbm affinity estimate (log intensity, higher = more binding, comparable within an allelic series)"
same,binding signal,[12],"11.2 upbm affinity estimate (log intensity, higher = more binding, comparable within an allelic series)"
same,binding signal,[13],"12.1 upbm affinity estimate (log intensity, higher = more binding, comparable within an allelic series)"
same,binding signal,[14],"12.5 upbm affinity estimate (log intensity, higher = more binding, comparable within an allelic series)"
ACCGTGGG,binding signal,[1],"7.69 upbm affinity estimate (log intensity, higher = more binding, comparable within an allelic series)"
same,binding signal,[15],"8.39 upbm affinity estimate (log intensity, higher = more binding, comparable within an allelic series)"
same,binding signal,[6],"7.68 upbm affinity estimate (log intensity, higher = more binding, comparable within an allelic series)"
same,binding signal,[16],"8.44 upbm affinity estimate (log intensity, higher = more binding, comparable within an allelic series)"

# — paper PMC11006913
